For part of these data: Entries with a potency or affinity are not part of this list. Calls of active or inactive are those of the source. Unless noted, cut-off not given; nearly all actives show IC50 up to about 0.98 µM.
System: not listed separately
Assay: inhibition of 3D7 malaria parasite growth – strain 3D7 (AID 2306; call rule not given here;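 further: 0% = DMSO wells and 100% = chloroquine plus artemisinin control wells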)
Conditions: P. falciparum 3D7 erythrocytic growth, LDH absorbance, 72 h; at 2 µM; hits give high values
With `O=C(NCCCCCN1CCC(c2c[nH]c3ccccc23)CC1)c1ccc(Cl)c(Cl)c1` the growth inhibition was 85% (active).
In the case of `FC(F)(F)c1ccc2nccc(NN=CC=Cc3ccccc3)c2c1`, the growth inhibition is reported as 82% (active).
In the case of `N#Cc1ccnc(-c2ccc(CNC3CCN(CC4Cn5c(=O)ccc6ccc(F)c4c65)CC3)cc2)c1` (stereo not given), the growth inhibition is reported as 88% (active).
For `COc1cc2nc(NCc3ccc(S(N)(=O)=O)cc3)nc(Nc3ccc(Oc4ccccc4)cc3)c2cc1OC`, the growth inhibition was 101% (active).
With `Cc1nc(N)nc(N)c1OCc1cccc2c1ccc1ccccc12` the growth inhibition was 95% (active).

Molecular target: Calcium-dependent protein kinase 1 (Plasmodium falciparum (isolate 3D7)) (UniProt P62344)
Sequence (P62344 whole entry, looked up): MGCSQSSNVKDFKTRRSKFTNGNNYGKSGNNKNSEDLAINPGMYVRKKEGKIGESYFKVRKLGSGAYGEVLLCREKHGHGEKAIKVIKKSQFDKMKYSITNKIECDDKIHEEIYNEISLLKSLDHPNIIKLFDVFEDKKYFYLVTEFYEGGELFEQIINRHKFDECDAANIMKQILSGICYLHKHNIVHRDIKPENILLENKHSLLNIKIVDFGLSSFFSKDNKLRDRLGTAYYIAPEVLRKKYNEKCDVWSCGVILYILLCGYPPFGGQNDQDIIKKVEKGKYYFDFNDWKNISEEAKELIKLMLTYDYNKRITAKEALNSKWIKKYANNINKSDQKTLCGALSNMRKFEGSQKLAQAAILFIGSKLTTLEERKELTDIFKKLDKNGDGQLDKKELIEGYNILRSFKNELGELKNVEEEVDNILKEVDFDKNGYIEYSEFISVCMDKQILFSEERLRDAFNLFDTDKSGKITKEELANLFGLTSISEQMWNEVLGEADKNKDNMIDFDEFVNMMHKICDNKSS
Assay: PfCDPK1 kinase inhibitors, biochemical, TCAMS library (AID 1159585);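 further: inhibitors leave more ATP so luminescence rises with inhibition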
Conditions: recombinant PfCDPK1, Kinase-Glo ATP depletion luminescence
In the case of `COc1cccc2c1CCN(CCN1CCC(NC(=O)c3ccc(-c4cccc(Cl)c4Cl)cc3)CC1)C2`, the outcome is reported as “inactive”.
In the case of `C=CCC1OC(=O)c2cc(OC)cc(OC)c21` (stereo not given), the outcome is reported as “inactive”.
In the case of `COCC(=O)Nc1nc2ccccc2[nH]1`, the outcome is reported as “inactive”.
In the case of `COc1ccc(NC(=O)C2c3ccccc3C(=O)N(C3CCCC3)C2c2cccs2)cc1` (stereo not given), the outcome is reported as “inactive”.
With `CN1C[C@@H](c2ccccc2)c2cc(O)c(CN3CCCCC3)cc2C[C@H]1Cc1ccccc1` the outcome was “inactive”.
With `CO/C(=C\C=C\c1cc2cc(Cl)c(Cl)cc2[nH]1)C(=O)NC1CCN(CCNc2ccccc2)CC1` the outcome was “inactive”.
With `CC(C)(CC1CCCCC1)NC(=O)[C@H](CC1CCCCC1)Nc1ccc(C#N)c2ccccc12` the outcome was “inactive”.
With `CC[C@H](NC(=O)c1ccc(NC(=O)OC(C)(C)C)cc1)C(=O)N[C@@H](CO)C(=O)NCCCCc1ccccc1` the outcome was “inactive”.
With `COc1ccccc1CNC(=O)c1ccc(N2CCN(c3ccncc3)CC2)cn1` the outcome was “inactive”.
In the case of `CCCCCCCCCc1c(C)[nH]c2ccccc2c1=O`, the outcome is reported as “inactive”.
In the case of `NC(N)=NN=Cc1ccc2c(c1)Cc1ccccc1-2`, the outcome is reported as “inactive”.
For `CC(C)(C)c1ccc(C(=O)NC2CCC(CCN3CCc4ccc(S(C)(=O)=O)cc4CC3)CC2)cc1C(F)(F)F` (stereo not given), the outcome was “inactive”.
For `O=C(Nc1ccc2c(c1)OCO2)c1cc(-c2cccnc2)cnc1NCc1ccc2c(c1)OCO2`, the outcome was “inactive”.
In the case of `COc1ccc(Nc2ccnc3cc(-c4ccccn4)ccc23)cc1OC`, the outcome is reported as “inactive”.
For `CC(C)Cn1c(Sc2ccc(C#N)c([N+](=O)[O-])c2)nnc1-c1cccs1`, the outcome was “inactive”.
In the case of `Cc1cc(NC(=O)c2ccco2)ccc1OC1CCN(Cc2ccc(F)cc2)C1` (stereo not given), the outcome is reported as “inactive”.
With `Cn1cncc1CNCc1ccc(-c2cccc(-c3nc4ccccc4[nH]3)c2)cc1` the outcome was “inactive”.
In the case of `COc1cc(C(=O)N2CCOC(CCN3CCc4c(c5ccccc5n4C)C3)(c3ccc(Cl)c(Cl)c3)C2)cc(OC)c1OC` (stereo not given), the outcome is reported as “inactive”.
For `CC(C)C[C@H](NC(=O)c1cc2ccccc2s1)C(=O)N[C@H]1CCN(Cc2ccc(I)c(OCCN3CCCC3)c2)C1`, the outcome was “inactive”.
For `O=C(Nc1cc(F)cc(F)c1)N1CCOC(CCN2CCC(c3ccccc3)CC2)(c2ccc(Cl)c(Cl)c2)C1` (stereo not given), the outcome was “inactive”.
For `COc1ccc(-c2nc3cccnc3n2CC(=O)Nc2cc(Cl)c(Cl)cc2Cl)c(OC)c1`, the outcome was “inactive”.
With `CCCCn1c(C(C)Oc2ccc(Cl)cc2Cl)nc2cc(S(N)(=O)=O)ccc21` (stereo not given) the outcome was “inactive”.
For `CC(C)N1CCN(c2ccc(OCCCN3CCN(c4cccc(Cl)c4Cl)CC3)c(C(F)(F)F)c2)CC1`, the outcome was “inactive”.
With `COc1ccc(OC)c(Cc2cnc3nc(N)[nH]c(=O)c3c2C)c1` the outcome was “inactive”.
For `CCCCCCNC(=O)C1Cc2c([nH]c3ccc(C)cc23)C2(CCN(CCc3ccccc3)CC2)N1` (stereo not given), the outcome was “inactive”.
For `COc1cccc(NC(=O)NC2CCN(c3ccnc(Nc4cc(OC)c(OC)c(OC)c4)n3)C2)c1` (stereo not given), the outcome was “inactive”.
With `Fc1ccc2nc(-c3ccc(-c4ccc(CNCCc5ccncc5)cc4)s3)[nH]c2c1` the outcome was “inactive”.
In the case of `CC(C)C[C@@H](NC(=O)OC(C)(C)C)C(=O)Nc1ccc(Cc2ccc(NC(=O)[C@@H](CC(C)C)NC(=O)OC(C)(C)C)cc2)cc1`, the outcome is reported as “inactive”.
With `COc1ccc(CNCCc2cccs2)cc1-c1ccc(S(=O)(=O)NCCN2CCCC2)s1` the outcome was “inactive”.
In the case of `O=c1c(NCCCN(Cc2ccc(F)cc2)c2ccccn2)c(NCc2cccnc2)c1=O`, the outcome is reported as “inactive”.
With `CC(C)CNCc1ccc(-c2ccc(CN(CCCN3CCN(C)CC3)C(=O)CCC3CCCC3)cc2)cc1` the outcome was “inactive”.
With `CC(=O)C1=NN(c2ccc(C)cc2)C(c2cccs2)N1c1ccccc1` (stereo not given) the outcome was “inactive”.
For `CCn1cc(-c2cc(C(=O)Nc3ccc(OC)cc3C)c3ccccc3n2)c(C)n1`, the outcome was “inactive”.
For `O=C(c1ccc(-c2ccc(-c3nc4ccc(C(F)(F)F)cc4[nH]3)s2)cc1)N1CCCCC1CN1CCC(O)C1` (stereo not given), the outcome was “inactive”.
In the case of `O=C(NCC1CCN(CCN2CCc3ccc4c(c3C2)OCO4)CC1)c1ccc(-c2ccc(C(F)(F)F)cc2)cc1`, the outcome is reported as “inactive”.
In the case of `O=C(NCCCCCN1CCC(c2c[nH]c3ccccc23)CC1)c1ccc(Cl)c(Cl)c1`, the outcome is reported as “inactive”.
With `FC(F)(F)c1ccc2nccc(NN=CC=Cc3ccccc3)c2c1` the outcome was “inactive”.
In the case of `N#Cc1ccnc(-c2ccc(CNC3CCN(CC4Cn5c(=O)ccc6ccc(F)c4c65)CC3)cc2)c1` (stereo not given), the outcome is reported as “inactive”.
In the case of `COc1cc2nc(NCc3ccc(S(N)(=O)=O)cc3)nc(Nc3ccc(Oc4ccccc4)cc3)c2cc1OC`, the outcome is reported as “inactive”.
In the case of `Cc1nc(N)nc(N)c1OCc1cccc2c1ccc1ccccc12`, the outcome is reported as “inactive”.
